# ± gives the standard deviation of the averaged measurements.
# Test system: AEK1 (Tb927.3.2440)
# Test: percent reduction in TR-FRET probe signal relative to DMSO control; higher = stronger displacement of ATP-site probe (binding)
# Conditions: 1 µM; incubation time 1 h
row,SMILES,percent reduction in TR-FRET probe signal [%]
1,OCCn1cc(-c2cnc3nnn(Cc4ccc5ncccc5c4)c3n2)cn1,-2.19 ± 3.1
2,O=c1cc(N2CCOCC2)oc2c(-c3ccccc3)cccc12,-4.66 ± 9.2
3,O=c1c(-c2ccc(O)cc2)coc2cc(O)cc(O)c12 [Genistein],23.3 ± 20
4,COc1cc(-c2cc(-c3ccc(N4CCNCC4)cc3)cnc2C)cc(OC)c1OC,-4.94 ± 0.48
5,O=C(c1cccc(Cl)c1F)N1CCN(Cc2cccc(Nc3nccs3)n2)CC1,6.09 ± 13
6,CN1CCN(c2cccc(Nc3nc4c(-c5ccc(S(C)(=O)=O)cc5)cccn4n3)c2)CC1,7.3 ± 6.6
7,Cc1[nH]c(/C=C2\C(=O)Nc3ccc(S(=O)(=O)N(C)c4cccc(Cl)c4)cc32)c(C)c1C(=O)N1CCN(C)CC1,34.1 ± 16
8,C#Cc1cccc(Nc2ncnc3cc4c(cc23)OCCOCCOCCO4)c1 [Icotinib],-5.67 ± 19
9,Oc1c(F)cc(-c2cnccc2-c2ccc(N3CCOCC3)cc2)cc1F,8.04 ± 13
10,CC(C)(C)c1nc(-c2cccc(NS(=O)(=O)c3c(F)cccc3F)c2F)c(-c2ccnc(N)n2)s1,6.2 ± 7.3
11,COc1cc(Nc2c(C#N)cnc3cc(OCCCN4CCN(C)CC4)c(OC)cc23)c(Cl)cc1Cl [Bosutinib (SKI-606)],0.893 ± 13
12,Nc1ccc(C(=O)Nc2cccc(-c3nc(N4CCOCC4)c4oc5ncccc5c4n3)c2)cn1,-7.4 ± 3
13,O=C(Nc1c[nH]nc1-c1nc2cc(CN3CCOCC3)ccc2[nH]1)NC1CC1,52 ± 14
14,Cc1cc(CS(=O)(=O)c2ccccc2)cc(OCc2ccc(CN3CCC[C@@H]3CO)cc2)c1,-6.92 ± 5.9
15,COc1cc(Nc2nc3ccccc3nc2NS(=O)(=O)c2ccc(NC(=O)c3ccc(C)c(OC)c3)cc2)cc(OC)c1,18.9 ± 14
16,Cn1sc(=O)n(Cc2ccccc2)c1=O,-18.6 ± 15
17,"CO[C@H]1C[C@@H]2CC[C@@H](C)[C@@](O)(O2)C(=O)C(=O)N2CCCC[C@H]2C(=O)O[C@H]([C@H](C)C[C@@H]2CC[C@@H](OP(C)(C)=O)[C@H](OC)C2)CC(=O)[C@H](C)/C=C(\C)[C@@H](O)[C@@H](OC)C(=O)[C@H](C)C[C@H](C)/C=C/C=C/C=C/1C [Ridaforolimus (Deforolimus, MK-8669)]",1.74 ± 22
18,NC(=O)c1cccc(-c2cc(Nc3ccc(OC(F)(F)F)cc3)ncn2)c1,-4.38 ± 9.6
19,CCCCCCCCCCCCc1ccc(S(=O)(=O)Nc2nncs2)cc1,11.2 ± 4.2
20,Oc1ccc(Nc2nc(-c3ccc(Cl)cc3)cs2)cc1,-4.54 ± 4.1
21,Cc1c(NC(=O)c2ccc(C(C)(C)C)cc2)cccc1-c1cn(C)c(=O)c(Nc2ccc(C(=O)N3CCOCC3)cc2)n1,-8 ± 7.8
22,Cn1cc(-c2[nH]c3cc(NC(=O)[C@H](N)C4CCCCC4)cc4c3c2C=NNC4=O)cn1,76.9 ± 6.5
23,COc1cc(Nc2ncc(F)c(Nc3ccc4c(n3)NC(=O)C(C)(C)O4)n2)cc(OC)c1OC.O=S(=O)(O)c1ccccc1,85.4 ± 8
24,O=C(c1ccc(Nc2nccc(-c3cc4ccccc4s3)n2)cc1)N1CCC(N2CCCC2)CC1 [IKK-16 (IKK Inhibitor VII)],4.07 ± 9.4
25,Cc1cnc(Nc2ccc(OCCN3CCCC3)cc2)nc1Nc1cccc(S(=O)(=O)NC(C)(C)C)c1,31.6 ± 15
26,C=CC(=O)Nc1cccc(Oc2nc(Nc3ccc(N4CCN(C)CC4)cc3OC)ncc2Cl)c1,3 ± 23
27,CCc1ccc(/C=C2/SC(=S)NC2=O)cc1,-1.24 ± 9.7
